The values that follow come from PubChem BioAssay (EPA / NIEHS).

Broadly, the AC50 is the concentration giving half of the maximal activity seen.

Inconclusive results are not listed. Some compounds were tested as several samples or in several runs, with calls that do not always agree. Calls of active or inactive are those of the source. Rule for the calls, unless noted: active = hit-call score of the fitted dose curve at least 0.9, where 1 is the maximum; inactive = score below 0.9.

Read-out in experiment [1]: Pyruvate Dehydrogenase Kinase 4 (PDK4), PDK4 (gene 5166)
Kind of experiment: LTEA_HepaRG_PDK4: Life Technologies and Expression Analysis (LTEA) Assay for Pyruvate Dehydrogenase Kinase 4 (PDK4) using HepaRG (AID 2283525). Conditions: mRNA level, 48 h; actives raise or lower the signal. The method in brief:
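Readout is qRT-PCR of PDK4 transcript, normalized to three housekeeping genes, with bidirectional fitting against 0.5% DMSO vehicle. Differentiated HepaRG cells were treated 48 h in serum-free induction medium, duplicate wells, eight-point half-log series topping at 100 uM.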

Read-out in experiment [2]: NAD(P)H dehydrogenase [quinone] 1 (NQO1), NQO1 (gene 1728)
Put plainly: LTEA_HepaRG_NQO1: Life Technologies and Expression Analysis (LTEA) Assay for NAD(P)H dehydrogenase [quinone] 1 (NQO1) using HepaRG (AID 2283526). Conditions: mRNA level, 48 h; actives raise or lower the signal. The method in brief:
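Transcript induction or suppression is quantified by qRT-PCR in human HepaRG liver cells dosed for 48 hours. Eight half-log concentrations topping at 100 uM are used, with 0.5% DMSO as vehicle and baseline.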

Read-out in experiment [3]: Nuclear factor erythroid 2-related factor 2 (Homo sapiens) (UniProt Q16236)
Put plainly: LTEA_HepaRG_NFE2L2: Life Technologies and Expression Analysis (LTEA) Assay for Nuclear factor erythroid 2-related factor 2 (NFE2L2) Transcription Factor using HepaRG (AID 2283527). Conditions: mRNA level, 48 h; actives raise or lower the signal. The essentials: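 NFE2L2 transcript level was read by qRT-PCR (housekeeping ACTB/GAPDH/POLR2A normalisation) after 48 h chemical treatment of HepaRG in serum-free induction medium. Duplicate 8-point half-log curves, top 100 uM, 0.5% DMSO vehicle; up- or down-regulation fitted against vehicle.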

Read-out in experiment [4]: succinate dehydrogenase complex iron sulfur subunit B (SDHB), SDHB (gene 6390)
Put plainly: LTEA_HepaRG_SDHB: Life Technologies and Expression Analysis (LTEA) Assay for succinate dehydrogenase complex iron sulfur subunit B (SDHB) using HepaRG (AID 2283528). Conditions: mRNA level, 48 h; actives raise or lower the signal. The essentials:
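Readout is SDHB transcript level by qRT-PCR, normalised to three housekeeping genes and fitted bidirectionally against 0.5% DMSO vehicle. Human HepaRG cells were treated for 48 h at up to 100 uM.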

Read-out in experiment [5]: Signal transducer and activator of transcription 3 (Homo sapiens) (UniProt P40763)
Kind of experiment: LTEA_HepaRG_STAT3: Life Technologies and Expression Analysis (LTEA) Assay for Signal transducer and activator of transcription (STAT3) using HepaRG (AID 2283529). Conditions: mRNA level, 48 h; actives raise or lower the signal. The method in brief: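 STAT3 transcript quantified by qRT-PCR against three housekeeping genes (ACTB, GAPDH, POLR2A), fitted both directions relative to DMSO. HepaRG cultures exposed 48 h to eight half-log concentrations, top 100 uM, 0.5% DMSO, serum-free induction medium.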

Read-out in experiment [6]: solute carrier (SLCO1B1), SLCO1B1 (gene 10599)
Put plainly: LTEA_HepaRG_SLCO1B1: Life Technologies and Expression Analysis (LTEA) Assay for solute carrier (SLCO1B1) using HepaRG (AID 2283530). Conditions: mRNA level, 48 h; actives raise or lower the signal. The method in brief: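 Human HepaRG cultures treated for 48 h with an eight-concentration half-log series topping at 100 uM; SLCO1B1 measured by qRT-PCR and fitted bidirectionally relative to DMSO.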

Read-out in experiment [7]: sulfotransferase 2A1 (SULT2A1), SULT2A1 (gene 6822)
Kind of experiment: LTEA_HepaRG_SULT2A1: Life Technologies and Expression Analysis (LTEA) Assay for sulfotransferase 2A1 (SULT2A1) using HepaRG (AID 2283531). Conditions: mRNA level, 48 h; actives raise or lower the signal. The essentials: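 Gene-expression endpoint in a human liver cell line: SULT2A1 mRNA change after 48 h chemical treatment, curves fitted in both directions relative to 0.5% DMSO vehicle. Concentrations spanned eight half-log steps from 100 uM.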

Read-out in experiment [8]: Transforming Growth Factor (TGFA), TGFA (gene 7039)
Put plainly: LTEA_HepaRG_TGFA: Life Technologies and Expression Analysis (LTEA) Assay for Transforming Growth Factor (TGFA) using HepaRG (AID 2283532). Conditions: mRNA level, 48 h; actives raise or lower the signal. The method in brief:
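TGFA transcript quantified by qRT-PCR (Fluidigm arrays) against three housekeeping genes, after 48 hours chemical treatment of HepaRG cells. Top concentration 100 uM with half-log dilutions, 8 points, duplicates, 0.5% DMSO.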

Read-out in experiment [9]: Transforming Growth Factor (TGFB1), TGFB1 (gene 7040)
Kind of experiment: LTEA_HepaRG_TGFB1: Life Technologies and Expression Analysis (LTEA) Assay for Transforming Growth Factor (TGFB1) Transporter using HepaRG (AID 2283533). Conditions: mRNA level, 48 h; actives raise or lower the signal. The method in brief:
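Eight-point concentration-response (max 100 uM, half-log) in HepaRG under serum-free induction conditions, 48 h. TGFB1 mRNA by qRT-PCR, housekeeping-normalized.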

Read-out in experiment [10]: TIMP1, TIMP1 (gene 7076)
Put plainly: LTEA_HepaRG_TIMP1: Life Technologies and Expression Analysis (LTEA) Assay for TIMP1 using HepaRG (AID 2283534). Conditions: mRNA level, 48 h; actives raise or lower the signal. The method in brief: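 TIMP1 induction or repression in HepaRG cells after 48 h chemical exposure (eight concentrations, highest 100 uM), assessed by normalized qRT-PCR with bidirectional fitting to DMSO controls.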

Read-out in experiment [11]: Tumor necrosis factor receptor 1 (TNFRSF1A), TNFRSF1A (gene 7132)
Put plainly: LTEA_HepaRG_TNFRSF1A: Life Technologies and Expression Analysis (LTEA) Assay for Tumor necrosis factor receptor 1 (TNFRSF1A) using HepaRG (AID 2283535). Conditions: mRNA level, 48 h; actives raise or lower the signal. The method in brief: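 Assay uses 48 h chemical treatment of differentiated HepaRG monolayers, tested in duplicate at eight concentrations from 100 uM downward in 0.5% DMSO. mRNA is normalized to ACTB, GAPDH and POLR2A, with induction or suppression fitted relative to vehicle.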

Read-out in experiment [12]: Thyroid Hormone Responsive (THRSP), THRSP (gene 7069)
Put plainly: LTEA_HepaRG_THRSP: Life Technologies and Expression Analysis (LTEA) Assay for Thyroid Hormone Responsive (THRSP) using HepaRG (AID 2283536). Conditions: mRNA level, 48 h; actives raise or lower the signal. The method in brief:
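THRSP transcript quantified by Fluidigm qRT-PCR against three housekeeping genes after 48 h chemical exposure of HepaRG cells in serum-free induction medium; eight-point half-log series, top 100 uM, 0.5% DMSO vehicle, duplicate wells.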

Read-out in experiment [13]: Cellular tumor antigen p53 (Homo sapiens) (UniProt P04637)
Put plainly: LTEA_HepaRG_TP53: Life Technologies and Expression Analysis (LTEA) Assay for Tumor Protein P53 (TP53) using HepaRG (AID 2283537). Conditions: mRNA level, 48 h; actives raise or lower the signal. The method in brief: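 Read-out is TP53 transcript level by microfluidic qRT-PCR, normalised to three housekeeping genes and fitted bidirectionally against DMSO. Human HepaRG cells received compounds for 48 h, highest concentration 100 uM.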

Read-out in experiment [14]: UDP glucuronosyltransferase (UGT1A1), UGT1A1 (gene 54658)
Kind of experiment: LTEA_HepaRG_UGT1A1: Life Technologies and Expression Analysis (LTEA) Assay for UDP glucuronosyltransferase (UGT1A1) using HepaRG (AID 2283538). Conditions: mRNA level, 48 h; actives raise or lower the signal. The method in brief:
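Cells are plated, cultured 48 h, switched to serum-free induction medium, then dosed 48 h at eight concentrations (max 100 uM, 0.5% DMSO). RNA is isolated and UGT1A1 expression measured by qRT-PCR; changes versus DMSO are fitted in both directions.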

Read-out in experiment [15]: UDP glucuronosyltransferase (UGT1A6), UGT1A6 (gene 54578)
Kind of experiment: LTEA_HepaRG_UGT1A6: Life Technologies and Expression Analysis (LTEA) Assay for UDP glucuronosyltransferase (UGT1A6) using HepaRG (AID 2283539). Conditions: mRNA level, 48 h; actives raise or lower the signal. The method in brief: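 Measures mRNA change in HepaRG hepatic cells exposed 48 h to chemicals (eight-point, maximum 100 uM, 0.5% DMSO vehicle) in serum-free induction medium. Expression normalized to endogenous controls; DMSO served as negative control and baseline.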

Read-out in experiment [16]: X-box binding protein 1 (XBP1), XBP1 (gene 7494)
Kind of experiment: LTEA_HepaRG_XBP1: Life Technologies and Expression Analysis (LTEA) Assay for X-box binding protein 1 (XBP1) using HepaRG (AID 2283540). Conditions: mRNA level, 48 h; actives raise or lower the signal. The essentials:
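Eight concentrations (half-log, highest 100 uM, 0.5% DMSO) tested in duplicate on HepaRG cells over 48 h in serum-free induction medium; qRT-PCR of XBP1 normalised to ACTB, GAPDH, POLR2A.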

A short description of experiment [17]: LTEA_HepaRG_LDH_cytotoxicity: Cytotoxicity Assessment in the Life Technologies and Expression Analysis (LTEA) Assay (AID 2283563; active = hit-call score of the fitted dose curve at least 0.9, where 1 is the maximum;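 for AC50: LDH activity released into spent culture medium as a marker of cell death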). The essentials:
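Spent-medium LDH after 48 h chemical exposure of HepaRG cells in serum-free induction medium; eight concentrations, half-log dilutions from 100 uM, duplicate wells, fitted upward relative to 0.5% DMSO.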

Experiment [18] can be described thus: TOX21_p53_BLA_p2_viability: Viability Assessment in the Tox21 HCT-116 p53 Agonism Beta-lactamase Assay, Phase 2 (AID 2283591; active = hit-call score of the fitted dose curve at least 0.9, where 1 is the maximum;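 note: compound exposure lasted 16 h at 37 °C; actives lower the ATP signal meaning cytotoxicity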). The method in brief: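 Cytotoxicity readout: CellTiter-Glo ATP luminescence, 30 min at room temperature, after the beta-lactamase read. Cells were HCT116 exposed 16 h at 37C to compounds pin-transferred at 217-fold dilution from DMSO stocks.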

The target of experiment [19] is Cellular tumor antigen p53 (Homo sapiens) (UniProt P04637). Put plainly: TOX21_p53_BLA_p2_ratio: Tox21 HCT-116 p53 Agonism Beta-lactamase Assay, Ratio, Phase 2 (AID 2283592; active = hit-call score of the fitted dose curve at least 0.9, where 1 is the maximum). The method in brief:
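DMSO-normalized, positive-direction endpoint derived from the 460 nm/530 nm FRET ratio in HCT116 p53 beta-lactamase reporter cells exposed 16 h at 37C and loaded with CCF4-AM for 2 h.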

Experiment [20] in a line: ATG_XTT_Cytotoxicity: Cytotoxicity Assessment in the Attagene TRANS-FACTORIAL HepG2 Assay (AID 2283584; active = hit-call score of the fitted dose curve at least 0.9, where 1 is the maximum). The essentials: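 24 h chemical exposure of reporter-transfected HepG2; XTT signal loss vs DMSO indicates cytotoxicity.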

Chain of Cellular tumor antigen p53 (Homo sapiens) (P04637 whole entry, looked up): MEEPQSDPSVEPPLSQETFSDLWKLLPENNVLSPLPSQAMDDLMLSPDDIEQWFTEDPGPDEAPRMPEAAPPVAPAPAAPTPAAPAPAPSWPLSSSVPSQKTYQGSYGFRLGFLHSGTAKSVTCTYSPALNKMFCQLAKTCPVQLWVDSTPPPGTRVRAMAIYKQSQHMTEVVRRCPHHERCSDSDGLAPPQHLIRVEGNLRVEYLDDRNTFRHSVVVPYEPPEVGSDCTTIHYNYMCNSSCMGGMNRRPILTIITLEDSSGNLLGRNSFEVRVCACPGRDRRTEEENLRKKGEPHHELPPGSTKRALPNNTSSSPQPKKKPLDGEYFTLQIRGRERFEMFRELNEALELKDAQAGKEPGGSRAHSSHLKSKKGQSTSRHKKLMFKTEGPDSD
Chain of Signal transducer and activator of transcription 3 (Homo sapiens) (P40763 whole entry, looked up): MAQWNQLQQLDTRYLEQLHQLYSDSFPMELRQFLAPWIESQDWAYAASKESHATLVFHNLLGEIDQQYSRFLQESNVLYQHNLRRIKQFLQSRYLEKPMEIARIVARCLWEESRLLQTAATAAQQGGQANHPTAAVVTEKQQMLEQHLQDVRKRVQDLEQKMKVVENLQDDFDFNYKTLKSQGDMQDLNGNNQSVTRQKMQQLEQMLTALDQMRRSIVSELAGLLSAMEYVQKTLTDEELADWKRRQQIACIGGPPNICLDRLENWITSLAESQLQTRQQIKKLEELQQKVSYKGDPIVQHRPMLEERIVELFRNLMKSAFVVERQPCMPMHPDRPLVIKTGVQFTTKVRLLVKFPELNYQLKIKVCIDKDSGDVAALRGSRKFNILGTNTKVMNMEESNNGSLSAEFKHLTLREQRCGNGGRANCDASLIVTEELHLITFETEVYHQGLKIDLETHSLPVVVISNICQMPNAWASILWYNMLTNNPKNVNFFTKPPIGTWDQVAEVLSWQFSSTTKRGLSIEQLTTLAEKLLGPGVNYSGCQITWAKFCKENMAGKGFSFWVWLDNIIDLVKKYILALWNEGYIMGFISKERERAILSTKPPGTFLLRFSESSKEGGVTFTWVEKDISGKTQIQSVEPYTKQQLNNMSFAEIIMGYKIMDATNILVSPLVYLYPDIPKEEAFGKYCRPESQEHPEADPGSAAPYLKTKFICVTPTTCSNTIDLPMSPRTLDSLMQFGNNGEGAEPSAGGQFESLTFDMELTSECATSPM
Chain of Nuclear factor erythroid 2-related factor 2 (Homo sapiens) (Q16236 whole entry, looked up): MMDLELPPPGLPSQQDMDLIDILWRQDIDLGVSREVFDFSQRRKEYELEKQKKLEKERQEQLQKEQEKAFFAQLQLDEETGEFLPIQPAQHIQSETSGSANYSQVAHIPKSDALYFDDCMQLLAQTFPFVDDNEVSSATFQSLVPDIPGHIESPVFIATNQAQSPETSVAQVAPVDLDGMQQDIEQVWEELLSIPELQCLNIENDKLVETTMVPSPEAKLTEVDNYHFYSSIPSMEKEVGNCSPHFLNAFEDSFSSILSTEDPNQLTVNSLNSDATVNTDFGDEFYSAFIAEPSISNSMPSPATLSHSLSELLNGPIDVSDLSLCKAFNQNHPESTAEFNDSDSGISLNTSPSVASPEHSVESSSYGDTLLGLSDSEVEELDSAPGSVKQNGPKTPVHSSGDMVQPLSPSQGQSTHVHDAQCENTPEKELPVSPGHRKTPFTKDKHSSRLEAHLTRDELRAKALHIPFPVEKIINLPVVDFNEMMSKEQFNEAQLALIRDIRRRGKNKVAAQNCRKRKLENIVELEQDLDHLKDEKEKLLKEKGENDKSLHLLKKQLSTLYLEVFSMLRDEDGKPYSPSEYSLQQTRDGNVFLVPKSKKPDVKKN

As to `NC(=O)N(O)[C@@H]1C=C[C@H](Oc2cccc(Oc3ccc(F)cc3)c2)C1`, the concentration at half-maximal activity (AC50) is 50 µM (active) in experiment [1]; 81.9 µM (active) in [3]; 86.1 µM (active) in experiment [6]; 76.5 µM (active) in experiment [7]; 76.2 µM (active) in experiment [8]; 72.4 µM (active) in experiment [9]. The AC50 in experiment [13] was 50 µM (active); in experiment [14], 75.5 µM (active); in experiment [15], 75.8 µM (active); in experiment [16], 28.2 µM (active); in experiment [17], 73.5 µM (active); in [19], 66.5 µM (active). The call in experiment [2], in experiment [4], in [5], in [10], in experiment [11] and in experiment [12] was inactive. The result in experiment [18] was inactive.

With `CC(C)(C)c1ccc(O)c(C(C)(C)C)c1`, the call in experiment [1], in experiment [2], in experiment [4], in [6], in experiment [7] and in [8] was inactive. Further, the result in experiment [9], in experiment [10], in [12], in experiment [13], in [14] and in [15] was inactive. The compound was called inactive in [16], in experiment [17], in experiment [20], in experiment [18] and in experiment [19]. Moreover, the half-maximal activity concentration (AC50) in experiment [5] was 9.92 µM (active); in experiment [11], 50 µM (active); in [18], 42.4 µM (active).
